Most compounds without a hit are left out; they make up all but 6.1% or so of the library.
VP16 counter = VP16 counterscreen qHTS for inhibitors of ROR gamma transcriptional activity; Drosophila S2 Gal4-VP16 UAS-luciferase, luminescence, 20 h; Potency, µM (top dose mostly 53.6 µM), inactives show top-dose activity, negative = inhibition, most hits filed as inhibitors; hit rate 3.5% among 310,000; AID 2546, 2010;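 note: Gal4-VP16 expression switched on by copper sulfate through the metallothionein promoter; % is set by controls: 0 for no effect and ±100 for the full control effect; nearly all actives have a fitted effect of over 50% in size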
ATXN2 expr inh = Primary qHTS for Inhibitors of ATXN expression. Potency, µM (doses to about 57 µM), inactives show at the top dose activity change, negative = inhibition, most hits filed as inhibitors. HEK-293 ATXN2-luciferase reporter, luminescence, 24 h. hit rate 0.72% among 360,000. AID 1745845, 2022; note: % is set by controls: 0 for no effect and ±100 for the full control effect; nearly all actives have a fitted effect of over 55% in size
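qHTS (up to 57 uM final) was run with 24 h compound exposure of reporter cells at 37 °C. Each well was multiplexed: SteadyGlo luminescence measured ATXN2-luciferase expression after a fluorogenic Gly-Phe-AFC viability readout (25 uM final).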
TGFb inhibitor = qHTS for Inhibitors of TGF-b; Potency, µM (top dose mostly 46.1 µM), without a hit: top-dose activity, negative = inhibition, actives largely listed as inhibitors; HepG2 CAGA-GFP TGF-b/SMAD3 reporter, GFP fluorescence, 18 h; TGF-beta stimulated, 500 pg/mL final; hit rate 1.2% among 410,000; AID 588855, 2011; note: % is set by controls: 0 for no effect and ±100 for the full control effect; nearly all actives have a fitted effect of over 65% in size
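HEPG2 CAGA-GFP cells (1000/well, DMEM with 1% FBS) were pre-incubated 2 h at 37 degrees C, given compound by pin tool, then stimulated with TGF-beta at 500 pg/mL final for 18 h before per-cell GFP fluorescence imaging.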
RORgamma inh = qHTS for inhibitors of ROR gamma transcriptional activity. Nuclear receptor ROR-gamma (Mus musculus), P51450. Drosophila S2 Gal4-RORgamma UAS-luciferase reporter, 20 h. Potency, µM (series often up to 53.6 µM), for the others: at the highest dose activity change, negative = inhibition, usual class: inhibitors. hit rate 5.4% among 310,000; note: % is set by controls: 0 for no effect and ±100 for the full control effect; nearly all actives have a fitted effect of over 60% in size
Target sequence (P51450 whole entry, looked up, the tested form may be a part): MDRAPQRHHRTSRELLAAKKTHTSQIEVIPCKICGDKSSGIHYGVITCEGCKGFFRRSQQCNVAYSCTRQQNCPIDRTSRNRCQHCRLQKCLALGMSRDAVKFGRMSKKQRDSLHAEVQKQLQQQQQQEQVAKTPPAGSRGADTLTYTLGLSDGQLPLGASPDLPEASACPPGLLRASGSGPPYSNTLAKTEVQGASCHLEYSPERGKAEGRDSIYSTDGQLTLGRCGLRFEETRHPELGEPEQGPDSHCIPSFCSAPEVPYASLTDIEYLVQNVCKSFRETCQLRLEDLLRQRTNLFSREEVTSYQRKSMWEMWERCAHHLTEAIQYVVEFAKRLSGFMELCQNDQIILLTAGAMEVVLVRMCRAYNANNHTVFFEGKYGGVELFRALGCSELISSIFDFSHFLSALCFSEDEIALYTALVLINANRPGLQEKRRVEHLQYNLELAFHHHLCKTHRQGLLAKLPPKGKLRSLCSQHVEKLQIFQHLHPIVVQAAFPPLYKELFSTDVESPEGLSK
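Compounds are pin-transferred onto Drosophila Schneider cells expressing a copper-inducible Gal4–ROR gamma transactivation domain fusion. After 1 hr, copper sulfate is added to 700 uM final; luciferase is read 20 hr later.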
HepG2 tox-1 = qHTS for Inhibitors of TGF-b: Cytotox Counterscreen; HepG2 CAGA-GFP viability, ATP luminescence, 18 h; Potency, µM (doses to about 46.1 µM), inactives show top-dose activity change, negative = cytotoxicity, usual class: cytotoxic; hit rate 0.76% among 410,000; AID 588856, 2011
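HepG2 CAGA-GFP cells (1000/well, DMEM with 1% FBS) received compound, then TGF-beta at 500 pg/mL final, and were incubated 18 hours at 37 degrees C. Viability was read by CellTiter-Glo luminescence. Media-only wells were set as complete cell-killing and DMSO as no toxicity.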
S2 tox = Viability Counterscreen for Primary qHTS for Inhibitors of ATXN expression. S2 cells (HEK-293 line with an ATXN2-luciferase reporter) viability, CellTiter-Fluor protease fluorescence, 24 h. Potency, µM (top dose mostly 56.7 µM), usual class: cytotoxic. hit rate 0.49% among 400,000; note: nearly all actives have a fitted effect of over 40% in size
TGFb CAGA inh = qHTS for Inhibitors of TGF-b: Confirmation of Cherry Picks | Potency, µM (doses to about 46.1 µM), for inactives: top-dose activity, negative = inhibition, hits mostly inhibitors | shares compounds with TGFb inhibitor | AID 720534, 2013 | HepG2 CAGA-GFP TGF-b reporter, GFP fluorescence, 18 h; cells stimulated with TGF-beta, 500 pg/mL | hit rate 63% among 1,600; note: % is set by controls: 0 for no effect and ±100 for the full control effect; nearly all actives have a fitted effect of over 65% in size
HepG2 tox-2 = qHTS for Inhibitors of TGF-b: Cytotox Counterscreen for Cherry Picks; shares compounds with TGFb inhibitor; HepG2 CAGA-GFP viability, ATP luminescence, 18 h; cells stimulated with TGF-beta, 500 pg/mL; Potency, µM (top dose mostly 46.1 µM), without a hit: at the highest dose activity, negative = cytotoxicity, actives largely listed as inhibitors; hit rate 27% among 1,600; AID 720535, 2013; note: % is set by controls: 0 for no effect and ±100 for the full control effect; nearly all actives have a fitted effect of over 70% in size
CCL64 TGFb inh = qHTS for Inhibitors of TGF-b: CCL64 Cells Orthogonal Assay for Cherry Picks; Potency, µM (titrated, usually from 46.1 µM), inactives show at the top dose activity, negative = inhibition, usual class: inhibitors; CCL64 CAGA-GFP reporter, TGF-b stimulated, GFP fluorescence, 18 h; AID 720536, 2013; hit rate 41% among 1,600; shares compounds with TGFb inhibitor; note: nearly all actives have a fitted effect of over 65% in size
COP TGFb inh = qHTS for Inhibitors of TGF-b: Hit Validation in HepG2 Cells using COP promoter; shares compounds with TGFb inhibitor; HepG2 COP-GFP TGF-b reporter, GFP fluorescence, 18 h; cells stimulated by added recombinant TGF-beta; hit rate 3% among 1,600; Potency, µM (titrated, usually from 46.1 µM), inactives show at the highest dose activity, negative = inhibition, hits mostly inhibitors; note: nearly all actives have a fitted effect of over 70% in size
An asterisk follows results filed as active; i = inactive; u = inconclusive; x = no result shown; [ ] = dose if it differs, or a comment. Calls come from the whole dose curve; as a rule, active = well fitted curve in the direction sought with a large enough effect; inconclusive = small, poorly fitted or top-dose-only effect, or another doubt; inactive = no such curve, though single readings can be large; an effect the other way counts as inactive or inconclusive. Potency is the fitted concentration of half-maximal effect.

SMILES	VP16 counter	ATXN2 expr inh	TGFb inhibitor	RORgamma inh	HepG2 tox-1	S2 tox	TGFb CAGA inh	HepG2 tox-2	CCL64 TGFb inh	COP TGFb inh
CC(=O)Nc1ccc(SC[C@H](Cc2ccccc2)N2CC[C@@H](C(C)(C)C)CCC2=O)cc1	x	u	10µM*	x	-10%	32µM*	26µM*	u	u	60%
O=C(NCc1cccnc1)/C(=C\c1ccc(-c2ccc(Br)cc2)o1)S(=O)(=O)c1ccccc1	u	7.1µM*	10µM*	u	-98%	14µM*	5.8µM*	3.3µM*	5.2µM*	u
CC(=O)N1CCN(C(=O)CNC(=O)c2cccs2)CC1	x	4%	-1%	x	-2%	i	x	x	x	x
CCc1ccccc1Nc1nc2ccccc2[nH]1	x	x	-29%	x	-6%	i	x	x	x	x
N#CC1=C(C2CC2)CC(c2ccccc2)C(C#N)=C1N (stereo not given)	15%	-6%	-4%	-7%	-13%	i	x	x	x	x
CC(C)Oc1ccc(CNC(=O)c2ccc3c(c2)nc2n3CCCCC2)cc1	x	x	-20%	x	-1%	x	x	x	x	x
CN(CC(=O)Nc1cccc(F)c1)C(=O)c1cccc(S(=O)(=O)N2CC3(C)CC2CC(C)(C)C3)c1 (stereo not given)	x	-1%	11µM*	x	-21%	u	16µM*	-29%	u	47%
CCOc1ccc(Cl)cc1-c1cc(C(=O)Nc2ccc(F)cc2)[nH]n1	x	u	u	x	-23%	u	x	x	x	x
O=C(NC1CCCc2ccccc21)c1ccccc1 (stereo not given)	0%	-3%	-5%	23%	-9%	i	x	x	x	x
C(=Nc1cccnc1)c1ccc2ccccc2n1	x	x	-14%	x	0%	x	x	x	x	x
O=S(=O)(CC(CN1CCCCC1)N1CCCCC1)c1ccccc1 (stereo not given)	-2%	x	10µM*	-23%	18µM*	x	13µM*	18µM*	4.6µM*	u
O=C(c1cccnc1)C1CCCN(Cc2ccc3c(c2)CN(C(=O)c2cccc(Cl)c2)CCO3)C1 (stereo not given)	x	x	x	x	x	i	x	x	x	x
COc1ccc(Nc2c3ccccc3nc3ccccc23)cc1	x	u	u	x	-36%	i	x	x	x	x
COc1ccccc1N1CCN(Cc2cc(Br)c(O)c3ncccc23)CC1	1.4µM*	3.8µM*	u	1.1µM*	-37%	u	u	-28%	4.1µM*	11%
O=C1C(F)=CC(COC(c2ccccc2)(c2ccccc2)c2ccccc2)OC1n1cc(F)c(=O)[nH]c1=O (stereo not given)	x	3.4µM*	5µM*	x	-60%	3µM*	2.9µM*	8.2µM*	2.3µM*	u
CCn1c(C)c(C(C)=O)c(N2CCN(c3cccc(Cl)c3)CC2)nc1=S	1%	-13%	-3%	u	-25%	i	x	x	x	x
Clc1ccc(-n2nnnc2Sc2ncnc3sccc23)cc1	x	u	10µM*	x	-105%	x	4.6µM*	16µM*	2.9µM*	u
O=[N+]([O-])c1cccc(N=Nc2ccc(O)cc2O)c1	x	u	2.5µM*	x	-27%	u	12µM*	8.2µM*	5.8µM*	65%
N[C@@H](CC(=O)N1CCn2c(nnc2C(F)(F)F)C1)Cc1cc(F)c(F)cc1F	x	-11%	x	x	x	x	x	x	x	x
O=C(O)c1ccccc1C(=O)Nc1ccccn1	x	3%	-2%	6%[0.365 µM]	-44%	i	x	x	x	x
CCOc1ccccc1NC(=O)Nc1cccc(S(N)(=O)=O)c1	14%	19%	-13%	0%	7%	i	x	x	x	x
COc1cccc(NC(=O)C(NCCC(C)C)c2ccccc2)c1 (stereo not given)	21%	-7%	13µM*	-1%	-31%	i	u	-5%	-28%	-6%
COc1ccc(N(C(=O)CCl)C(C(=O)NCCc2ccccc2)c2cccs2)cc1Cl (stereo not given)	-82%	1.8µM*	7.9µM*	11µM*	-102%	1.4µM*	4.6µM*	5.2µM*	2.1µM*	21µM*
CC(C)C[C@@H](CN1CCC[C@@H]1CN1C(=S)NC[C@@H]1Cc1ccc(O)cc1)N1C[C@H](Cc2ccc(O)cc2)N(CC2CCCCC2)C1=S	x	u	7.1µM*	x	-89%	25µM*	16µM*	u	5.8µM*	u
COc1ccc(CN(C)c2ccc(-c3nc(-c4ccc(OC)c(OC)c4)no3)cc2[N+](=O)[O-])cc1	x	8%	-35%	x	4%	i	x	x	x	x
Cc1cccc(N2CCN(C(=O)c3cn(C)c(=O)c4c3c3ccccc3n4C)CC2)c1C	1%	u	10µM*	35%	-21%	i	u	u	21µM*	50%
Cc1ccc(NC(=O)Cc2cc(C(=O)O)c3ccccc3n2)c(C)c1	u	x	8.9µM*	u	-53%	i	u	u	7.3µM*	44%
CSCCC(NS(=O)(=O)c1cccc(C(F)(F)F)c1)C(=O)Nc1ccccc1N1CCCC1 (stereo not given)	x	1%	14µM*	x	-27%	u	16µM*	-7%	16µM*	-1%
COc1ccc(CNc2ncncc2-c2ccccc2C(F)(F)F)c(OC)c1	4%	x	x	11%	x	x	x	x	x	x
